High-throughput results from PubChem.
PNC inhibitor: blocks assembly of the perinucleolar compartment. PC3M PTB-GFP, PNC prevalence imaging, 16 h; active compounds read low. activity change (PNC), negative = inhibition, % at 10 µM. 140,000 tested, 3.1% active;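 active = readout at or below -70, meaning at least 70% loss of cells showing the perinucleolar compartment, a nuclear body marking cancer cells; inconclusive = readout between -30 and a set limit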
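Read-out is percentage of cells bearing a perinucleolar compartment, from automated 20x imaging of fixed, Hoechst-stained PC3M PTB-GFP cells. Cells were seeded 4 h, then exposed 16 h to compound (23 nl of library stock) in duplicate plates.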
ALDH1A1 inh: blocks purified human ALDH1A1 activity. P00352. Purified ALDH1A1, NADH fluorescence, propionaldehyde substrate. Potency, µM (titrated, usually from 75.3 µM), most hits filed as inhibitors. 220,000 tested, 7.3% active
12-hLO inh: blocks human 12-lipoxygenase activity. purified 12-hLO, xylenol orange hydroperoxide absorbance. P18054. 150,000 tested, 0.12% active. Potency, µM (doses to about 57.1 µM), usual class: inhibitors. AID 1452; active = well fitted inhibition curve with a large enough effect; inconclusive = small, poorly fitted or top-dose-only effect; also: nearly all actives have a fitted effect of over 55% in size
Target sequence (P18054 whole entry, looked up): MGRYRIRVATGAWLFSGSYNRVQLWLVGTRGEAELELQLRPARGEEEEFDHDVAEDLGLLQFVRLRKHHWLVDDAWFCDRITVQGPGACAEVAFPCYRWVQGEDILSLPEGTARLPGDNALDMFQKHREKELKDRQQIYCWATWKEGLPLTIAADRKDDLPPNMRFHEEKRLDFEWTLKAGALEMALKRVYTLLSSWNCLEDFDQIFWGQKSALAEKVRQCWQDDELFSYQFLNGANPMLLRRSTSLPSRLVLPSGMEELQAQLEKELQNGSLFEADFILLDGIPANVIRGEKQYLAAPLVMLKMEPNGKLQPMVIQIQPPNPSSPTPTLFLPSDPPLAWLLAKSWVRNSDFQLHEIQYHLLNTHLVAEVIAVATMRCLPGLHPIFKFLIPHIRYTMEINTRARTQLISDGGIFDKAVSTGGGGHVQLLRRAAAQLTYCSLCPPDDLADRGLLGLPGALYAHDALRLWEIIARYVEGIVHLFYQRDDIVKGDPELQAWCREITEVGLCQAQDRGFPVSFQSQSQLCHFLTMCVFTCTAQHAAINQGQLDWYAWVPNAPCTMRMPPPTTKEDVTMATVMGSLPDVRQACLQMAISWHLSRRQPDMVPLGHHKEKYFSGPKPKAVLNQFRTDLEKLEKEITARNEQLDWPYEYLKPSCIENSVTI
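Purified human 12hLO (150 nM final) was preincubated with compounds for 15 min at room temperature in 25 mM Hepes pH 7.0, 0.01% Triton X-100, then reacted with 40 uM arachidonic acid for 30 min. Hydroperoxide was detected with ferrous iron/xylenol orange.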
Lamin A splicing: changes lamin A minigene splicing in HeLa cells; Potency, µM (top dose mostly 46.1 µM), most hits filed as inhibitors; 200,000 tested, 0.01% active; HeLa LMNA splicing GFP/RFP minigene ratio, 48 h; active = well fitted inhibition curve with a large enough effect in the signal ratio, with a control signal flat, not every such curve was filed as active; inconclusive = small, poorly fitted or top-dose-only effect, or effect the other way, or a change in a side signal; the % refers to the signal ratio
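S3 HeLa stable clones carrying a lamin A-EGFP splicing minigene plus DsRed2 were seeded at 600 cells/well in Opti-MEM with 2% FBS, pin-dosed and incubated 48 h at 37°C. Acumen cytometry (488 nm) gave the GFP/RFP total-intensity ratio.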
HPGD inh: blocks human HPGD enzyme activity; P15428; purified HPGD, NADH fluorescence kinetic, PGE2 substrate; Potency, µM, most hits filed as inhibitors; 150,000 tested, 4.3% active; AID 894
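NADH formation kinetics: reaction with 30 uM PGE2 and 1 mM NAD+ (final), 20 nM enzyme, Tris-HCl pH 8 with Tween 20, after 15 min compound preincubation at room temperature. Fluorescence change, last versus first of five reads.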
Numbers stand for hits; 0 = inactive; ? = inconclusive; - = no result shown; [ ] = dose if it differs, or a comment. The list is not random: actives were taken first. Their share in the collection is about 10%. Unless noted, calls follow the shape of the dose curve; as a rule, active = well fitted inhibition curve with a large enough effect (not every such curve was filed as active); inconclusive = small, poorly fitted or top-dose-only effect, or another doubt; inactive = no such curve, though single readings can be large or run the other way.

SMILES	PNC inhibitor	ALDH1A1 inh	12-hLO inh	Lamin A splicing	HPGD inh
O=C(CN1CCc2ccccc21)Nc1ccc2c(c1)OCO2	0	13µM	0	0	0
O=c1c(-c2ccc(F)cc2)nc2cnc(N3CCOCC3)nc2n1CCc1ccccc1	-	?	-	0	-
O=c1cc(CNC2CCCCC2)c2ccccc2[nH]1	0	?	0	0	0
COc1cc2c(cc1OC)CN(C(=O)c1cc3ccccc3oc1=O)CC2	0	0	0	?	0
Cc1cccc(Cc2c(C)nc3nc(SCC(=O)NCc4ccco4)nn3c2C)c1	0	25µM	0	0	16µM
Cc1ccc2c(c1)N(C(=O)N1CCC(C(=O)NCCC3=CCCCC3)CC1)CC(C)O2 (configuration not stated)	-	-	-	0	-
COc1ccc(C(=O)N2CCCc3ccccc32)cc1	?	?	0	0	0
CC(C)=CCC/C(C)=C/CO/N=C1/C[C@@H](O)[C@@H](O)[C@@H]2[C@@H]3C(=O)N([C@@H](C)c4ccccc4)C(=O)[C@H]3CC[C@H]12	-	0[13.5 µM]	-	-	-
COc1ccc(C(=O)CSc2[nH]c(=O)cc(C(F)(F)F)c2C#N)cc1	-	18µM	-	-	-
Nc1nc(Sc2ccc(C(F)(F)F)cc2[N+](=O)[O-])n[nH]1	0	0	0	0	0
Cc1cc(C)nc(NC(=O)CSc2ccccn2)n1	0	10µM	0	0	0
Nc1ccccc1C(=O)/C=C/c1ccccc1	-	0	0	-	0
COc1ccc(/C=C(\C#N)C(=O)OCC(=O)Nc2ccc(C(C)(C)C)cc2)cc1	0	22µM	0	?	?
O=C(CCl)NCCN1C(=O)S/C(=C\c2cccnc2)C1=O	-	1.6µM	-	-	-
Cc1cc(/C=C2/C(=N)N3C(=NC2=O)SN=C3S(C)(=O)=O)c(C)n1-c1ccc(F)cc1	-	28.2µM	-	0[9.22 µM]	-
Cc1cccc(C)c1NC(=O)C(c1ccccc1)N1CCN(C(=O)c2ccco2)CC1 (configuration not stated)	0	25µM	0	?	0
CCOc1ccccc1NC(=O)CN(c1ccc(C)cc1)S(=O)(=O)c1c(C)noc1C	-132	0	0	?	0
COc1ccc(C(=O)COC(=O)c2ccc(OC)c(OC)c2)cc1OC	0	0	0	0	0
CC(=O)c1cc(-c2ccc(F)cc2)n(CC(=O)NCc2ccc(C)cc2)c1C	-	-	-	0	-
O=C(O)Cn1nnc(-c2ccc(OCc3cccc(C(F)(F)F)c3)cc2)n1	-	-	-	0	-
N[C@H](C(=O)O)c1nn[nH]n1	-	0	0	-	0
N#C/C(=C/c1ccc(N2CCOCC2)o1)c1ccc(Cl)cc1	?	13µM	?	0	?
CC1(C)CC(=O)C(=Cc2cn(-c3ccccc3)nc2-c2ccc(Cl)cc2)C(=O)C1	0	?	0	0	1.1µM
COc1ccccc1Cn1c(=S)[nH]c2cc(C(=O)NCCN3CCOCC3)ccc2c1=O	?	20µM	0	?	-
COc1ccc(-n2c(Cc3cccn3C)nnc2SCC(=O)Nc2cccc(NC(C)=O)c2)cc1	0	?	0	0	0
SMILES	PNC inhibitor	ALDH1A1 inh	12-hLO inh	Lamin A splicing	HPGD inh
Cc1ccccc1-c1nsc(SCC(=O)c2ccc(Cl)cc2)n1	0	0	0	0	0
CN(C)c1ccc(C(CNS(=O)(=O)c2ccc(F)cc2)c2c[nH]c3ccccc23)cc1 (configuration not stated)	?	?	0	?	0
CCCCNC(=O)c1onc(CSc2cc(C)ccc2C)c1C(=O)O	0	0	0	?	0
O=C(N/N=C/c1ccc2c(c1)OCO2)/C(=C/c1ccc2c(c1)OCO2)NC(=O)c1ccccc1	?	0	0	0	?
CCOC(=O)c1c(NCC2CCCO2)c2ccccc2[nH]c1=O (configuration not stated)	0	15.8µM	0	0	0
CCc1cccc(NC(=O)CN(C)S(=O)(=O)c2ccc3c(c2)CCCN3C(C)=O)c1	-	-	-	0	-
CCc1cccc(CC)c1NC(=O)COC(=O)/C(C#N)=C/c1ccc(OC)cc1	0	0	0	?	0
Oc1c(Cl)cc(Cl)c2c1NCCC2	0	5.01µM	?	0	0
COC(=O)c1ccc(C(NC(=O)OCc2ccccc2)/C(=C/[C@@H](C)C(=O)NC2CCCCC2)c2cccnc2)cc1 (some centres not stated)	-	0	0	-	0
CN(C)CCN(C(=O)c1cccc(Cl)c1)c1nc2c(Cl)cccc2s1	0	0	0	0	0
Cn1c(Cl)cnc1C1CC(=O)c2cc(Cl)ccc2O1 (configuration not stated)	-112.1	17.8µM	0	?	?
O=C(COc1ccc(Cl)cc1Cl)Nn1c(=S)[nH]c2ncccc2c1=O	?	0	0	0	28µM
O=C(NNc1ccc([N+](=O)[O-])cc1)C1CC1c1ccccc1 (configuration not stated)	0	10µM	0	0	25µM
c1ccc(CN2CCN(c3nc(NCc4ccco4)c4ccccc4n3)CC2)cc1	0	?	0	?	0
CCCCNS(=O)(=O)c1ccc2nc(SCC(=O)N3CC(C)OC(C)C3)[nH]c2c1 (configuration not stated)	0	?	0	0	16µM
O=C(NCc1ccco1)C(=O)NCC1OCCCN1S(=O)(=O)c1ccccc1 (configuration not stated)	0	14µM	0	0	0
C=CC1=C2C=C(C3CC3)N(CCCOC(C)C)C=C2C(=O)C(C)(OC(=O)c2ccco2)C1=O (configuration not stated)	-	0[13.5 µM]	0[11.4 µM]	0[9.22 µM]	0
O=C(c1cnn2c1NC(c1ccco1)CC2C(F)(F)F)N1CCN(c2cccc(Cl)c2)CC1 (configuration not stated)	0	3.16µM	0	?	0
COc1cc(C)c(CNC2CCCCC2)cc1C	0	0	0	0	0
CCOC(=O)Cn1c(Br)nc2c1c(=O)[nH]c(=O)n2C	0	0	0	0	0
COc1ccc(C(=O)NC(=S)Nc2ccc(N3CCCC3)cc2)cc1	-	10µM	-	0	-
O=C(O)c1ccc2oc(SCC(=O)N3CCCCC3)nc2c1	0	0	0	0	8.9µM
O=C(NC[C@H](O)c1ccccc1)c1ccccc1	-	0	-	-	0
CCOc1ccc(-c2nc(=S)[nH][nH]2)cc1	0	25µM	0	0	?
COc1ccc(NC(=O)CSc2nnc(Cc3cccn3C)n2-c2ccc(OC)cc2)cc1	0	14µM	0	0	0
SMILES	PNC inhibitor	ALDH1A1 inh	12-hLO inh	Lamin A splicing	HPGD inh
COCCN1C(=O)c2ccccc2C(C(=O)N2CCN(c3ccccn3)CC2)C1c1ccc(F)cc1 (configuration not stated)	-100	0	0	0	0
Cc1ccccc1CN1C(=O)C(O)(CC(=O)c2ccncc2)c2ccccc21 (configuration not stated)	0	0.11µM	0	0	0
C/C(=N\Nc1ncc(Cl)cc1Cl)c1ccc(C#N)cc1	-	0	-	0	-
C#C[C@@]1(O)CC[C@@H]2[C@@H]3CCC4=CC(=O)CC[C@@H]4[C@H]3CC[C@]21CC	-	0	0	?	0
Cc1ccc(NC(=S)NNC(=O)C2CC2c2ccc(C)cc2)cc1 (configuration not stated)	-100.0	?	0	0	0
Cc1c(C(=O)Oc2ccc(Br)cc2)sc2ncn(Cc3ccccc3F)c(=O)c12	-	-	-	0	-
O=C(NCc1ccc(N2CCCC2=O)cc1)NC1CCCCC1	0	0	0	0	22µM
CCOC(=O)NN1C(=O)c2ccccc2NC1c1ccc(N(C)C)cc1 (configuration not stated)	0	18µM	0	0	0
N[C@@H](Cc1[nH]nc2ccccc12)C(=O)O	-	0[13.5 µM]	0[11.4 µM]	-	0
CCc1ccccc1NC(=O)Cn1nc(C)c2nn(-c3ccc(Cl)cc3)c(C)c2c1=O	-	-	-	0	-
CCOC(=O)c1noc2ncnc(N3CCN(c4ccccc4OC)CC3)c12	-	-	-	0	-
CCCc1nc2oc3c(OC)ncnc3c2c2c1COC(C)(C)C2	0	0.891µM	0	0	0
